Laboratory results taken from the supplement of paper PMC10121225.
Counter-ions that a name gives are not always drawn.

Each molecule was assayed on hN + hpA co-culture (H1 iNGN2 human neurons + human primary astrocytes) (assay: presynaptic density (SYNAPSIN1 puncta per MAP2 neurite area), Z-score vs DMSO controls; higher = more presynaptic puncta (synapse-promoting)). Conditions: 3 µM; 72 h.
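Also: immunostained co-cultures imaged by high-content microscopy, Z-score per plate against mean and SD of 0.1% DMSO wells, compounds added on differentiation day 18, analysed day 21.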

| Compound | presynaptic density (Z-score) |
| --- | --- |
| Cc1cc(Nc2cc(CN3CCOCC3)c3nc(C)c(Cc4ccc(Cl)cc4F)n3n2)n[nH]1 | -1.8 |
| S=C=Nc1cccc(NC(=S)NCCCCNC(=S)Nc2cccc(N=C=S)c2)c1 | 0.95 |
| COc1cc2c(cc1-c1c(C)noc1C)ncc1[nH]c(=O)n([C@H](C)c3ccccn3)c12 [I-BET 151 hydrochloride] | 3.55 |
| O=C(Nc1ccncc1)c1cc([N+](=O)[O-])ccc1Cl [2-Chloro-5-nitro-N-4-pyridinylbenzamide] | 0.702 |
